Pf growth 96h = Primary qHTS for delayed death inhibitors of the malarial parasite plastid, 96 hour incubation. P. falciparum luciferase reporter growth, 96 h. Potency, µM (series often up to 28.7 µM), hits mostly inhibitors. hit rate 6.9% among 320,000. AID 504834, 2011
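P. falciparum expressing integrated firefly luciferase grown in erythrocytes (2% hematocrit, 0.05% parasitemia final) with compounds for 96 hours at 37 C, 5% CO2. Growth inhibition read as loss of luminescence after adding luciferase detection reagent.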
Vaccinia mCherry = qHTS for Stage-Specific Inhibitors of Vaccinia Orthopoxvirus: mCherry Reporter Primary qHTS; Vaccinia virus mCherry reporter infection, fluorescence; hit rate 0.63% among 310,000; Potency, µM (highest dose often 36.5 µM), usual class: inhibitors; calls by dose curve; tested in A549 cells; further: nearly all actives have a fitted effect of over 35% in size
Pf growth 48h = Primary qHTS for delayed death inhibitors of the malarial parasite plastid, 48 hour incubation | P. falciparum luciferase growth in erythrocytes, 48 h | AID 504832, 2011 | Potency, µM (titrated, usually from 28.7 µM), most hits filed as inhibitors | hit rate 5.9% among 310,000
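A one-generation exposure of luciferase-tagged malaria parasites in RPMI 1640/Albumax erythrocyte culture, 37 C and 5% CO2. Inhibition is inferred from decreased luminescence after adding detection reagent.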
AMA1-RON2 inh = qHTS for Inhibitors of AMA1-RON; Towards Development of Antimalarial Drug Lead: Primary Screen. Plasmodium falciparum AMA1 (3D7) - RON2 peptide interaction. AlphaScreen AMA1-biotinylated RON2 peptide binding. Potency, µM (series often up to 58.2 µM), usual class: inhibitors. hit rate 0.2% among 360,000; further: nearly all actives have a fitted effect of over 45% in size
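AMA1 (3D7) with his tag at 25 nM final met compounds first, then biotinylated RON2 peptide at 25 nM; detection used donor plus acceptor beads, 10 µg/mL apiece, read by AlphaScreen after 30 min at room temperature.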
Vaccinia Venus = qHTS for Stage-Specific Inhibitors of Vaccinia Orthopoxvirus: Venus Reporter Primary qHTS; Vaccinia virus Venus reporter expression, fluorescence; Potency, µM (highest dose often 36.5 µM), most hits filed as inhibitors; hit rate 0.46% among 330,000; AID 720580, 2013; calls by dose curve; tested in A549 cells; further: nearly all actives have a fitted effect of over 30% in size
Hits are given with their value; – = inactive; ? = inconclusive; · = no result shown; [ ] = another dose, or the depositor's remark. Compounds with a hit are over-represented: about 8.7% of the library has one in this group of screens. Unless noted, the call rests on the fitted dose curve; in most records, active means well fitted curve in the direction sought with a large enough effect; inconclusive means small, poorly fitted or top-dose-only effect, or another doubt; inactive means no such curve, though single readings can be large; an effect the other way counts as inactive or inconclusive.

SMILES	Pf growth 96h	Vaccinia mCherry	Pf growth 48h	AMA1-RON2 inh	Vaccinia Venus
COc1cccc2c1OC1(CCN(C(C)C)CC1)N1N=C(c3cccnc3)CC21 (centres undefined)	–	–	–	–	–
Cc1cc(=O)oc2c3c(cc(OCC(=O)Nc4cccnc4)c12)OC(C)(C)CC3	1.3µM	–	–	–	–
C[C@H]1[C@@H](OC(=O)CCC(=O)O)OC2OC3(C)CC[C@H]4[C@H](C)CC[C@@H]1[C@@]24OO3 (some centres undefined)	0.0013µM	·	0.0019µM	·	·
O=C(Nc1ccccc1OC(=O)c1ccc(Cl)cc1)c1ccc(Cl)cc1	?	–	?	–	–
CC(C(=O)c1ccccc1)[n+]1cccc(Cl)c1 (centres undefined)	·	–	·	·	?
O=C(NCCNc1ccc2ccccc2c1)c1cccn2c(=O)c3sccc3nc12	1.9µM	·	?	·	·
CCOC(=O)CCCCC(=O)c1[nH]c(=O)[nH]c1CN1CCOCC1	?	–	–	9.5µM	–
Cc1ccc(C(c2nnnn2Cc2ccccc2)N2CCN(Cc3ccncc3)CC2)cc1 (centres undefined)	·	–	·	·	–
CC(C)(C)N=C(NS(=O)(=O)c1cccs1)c1ccccc1	–	–	–	–	–
COc1ccc2c(c1)CC(NC(=O)Nc1ccc(Br)c(C)c1)CO2 (centres undefined)	·	–	·	·	–
Cc1cc(=O)oc2c3c(cc(OCC(=O)NCC(=O)O)c12)OC(C)(C)CC3	–	·	–	–	·
COc1ccc(CN(Cc2ccccc2)C(=O)c2ccco2)cc1COc1ccc(NC(C)=O)cc1	·	–	·	·	–
O=C(CN1CCN(S(=O)(=O)N2CCCCC2)CC1)Nc1cc(Cl)ccc1Cl	–	–	–	–	–
CC(C)(C)c1csc(NC(=O)Cc2ccc(S(=O)(=O)N3CCOCC3)s2)n1	10µM	–	?	–	–
CCCCCSc1nnc2c(n1)OC(c1ccc(C)s1)N(C(C)=O)c1ccccc1-2 (centres undefined)	·	–	·	·	–
COc1ccc(N2CCN(C(=O)c3cccc(NC(=O)c4nsc5ccccc45)c3)CC2)cc1	·	–	·	·	–
O=C(CCc1nnc(-c2ccccc2)o1)NCc1c(F)cccc1F	13µM	–	–	–	–
CCOc1ccc(-n2c(-c3ccc(OC)cc3)c[n+]3c2CCCCC3)cc1	?	–	0.74µM	–	–
CC(=O)NC12CC3CC(C1)CC(C(=O)N1CCN(S(=O)(=O)c4cccc(C(F)(F)F)c4)CC1)(C3)C2	?	–	13µM	–	–
CCN(CC)CCNC(=O)c1ccc(NC(C)=O)cc1	–	–	–	–	–
Cc1ncc(CO)c2c1Oc1nc(-c3ccccc3F)nc(SCC(=O)N(C)c3ccccc3)c1C2	–	·	–	–	·
O=C(NCCCN1CCCC1=O)c1ccc2c(c1)NC(=O)C(N1CCOCC1)S2 (centres undefined)	0.93µM	–	–	–	–
Cc1cccc(-n2c(N)c(-c3nc4ccccc4n3C)c3nc4ccccc4nc32)c1	7.38µM	–	10.4µM	–	–
OC(COc1ccc(Cl)cc1Cl)Cn1ccnc1 (centres undefined)	–	–	·	–	–
CCCNc1nc2ccccc2c(=O)[nH]1	?	–	–	–	–
SMILES	Pf growth 96h	Vaccinia mCherry	Pf growth 48h	AMA1-RON2 inh	Vaccinia Venus
O=[N+]([O-])c1cccc(/C([O-])=C(/C(=S)Nc2cccc3ccccc23)[n+]2ccccc2)c1	?	–	9.28µM	–	–
COc1ccc(-c2noc(-c3ccccc3C(=O)Nc3cccnc3)n2)cc1	–	·	?	–	–
COC(=O)c1c(CSc2ccc(Cl)cc2)noc1C(=O)NCc1ccco1	–	–	–	–	–
COc1ccc(C(CNC(=O)C(CCSC)NC(=O)c2ccccc2Cl)N2CCCCC2)cc1 (centres undefined)	?	–	7.4µM	–[11.6 µM]	–
CCN1CCc2c(sc(NC(=O)c3ccc(S(=O)(=O)N(CC)c4ccccc4)cc3)c2C(N)=O)C1	13µM	?	?	–	11µM
O=C(NCCN1CCN(c2ccccc2)CC1)c1cccn2c(=O)c3ccccc3nc12	–	–	–	–	–
Cc1ccc(CCNC(=O)CCCc2nnc3n(C)c(=O)c4sccc4n23)cc1	·	–	·	·	–
CN=C1SC(C(=O)Nc2ccccc2Cl)CC(=O)N1c1ccc(OC(F)(F)Cl)cc1 (centres undefined)	–	–	10µM	–	–
CCOC(=O)c1cnc(-n2nc(C)cc2C)nc1NCc1ccccc1	–	?	1.7µM	–	?
Cn1cc(C(=O)NCCN2CCN(c3cccc(Cl)c3)CC2)c2c3ccccc3n(C)c2c1=O	?	–	1µM	–	–
Cc1cc(NC(=O)C2CC(c3ccc(F)cc3)=NO2)no1 (centres undefined)	5.2µM	–	·	–	–
CCOCCCN(Cc1ccco1)C(=O)c1cc2c(s1)-c1c(C)cccc1OC2	·	–	·	·	–
Cc1cccc(NC(=O)C[n+]2ccccc2)c1	?	–	–	–	–
Cc1cc2c(cc1S(=O)(=O)Nc1cccc(C(F)(F)F)c1)OCCN2C	·	–	·	·	–
COc1ccccc1NC(=O)C(=O)NCC(c1ccco1)N1CCc2ccccc2C1 (centres undefined)	?	–	5.22µM	–	–
COc1cc(/C=C(/C#N)c2nc(-c3cc4ccccc4oc3=O)cs2)ccc1O	·	–	·	·	–
COCCC(=O)N1CCc2ccc(NC(=O)c3ccc(C(F)(F)F)cc3)cc2C1	–	·	–	–	·
CN(C)CCNC(=O)c1c(CSc2ccccc2)noc1C(=O)NCc1ccccc1	9.28µM	–	?	–	–
COc1ccc(-c2nncnn2)cc1	6.57µM	–	?	–	–
CCCCC(=O)NC(=S)Nc1cccc(Cl)c1N1CCCCC1	?	–	?	–	–
O=C(/C=C/c1ccccc1)NC1CC2CCCC(C1)N2Cc1ccccc1 (centres undefined)	2.3µM	·	?	·	·
C[C@@H]1CC[C@H]2[C@@H](C)C(=O)O[C@@H]3OC4(C)CC[C@@H]1C32OO4 (some centres undefined)	0.0027µM	·	0.0034µM	·	·
COC(=O)C1=C(c2ccc(F)cc2OCc2ccccc2)C[C@@H]2CC[C@H]1N2C(=O)NCc1ccccc1Cl	4.15µM	–	5.22µM	–	?
Cc1occc1-c1nnc(SCC(=O)NCc2cccs2)n1CC1CCCO1 (centres undefined)	5.22µM	–	?	–	–
Cc1cccc(NS(=O)(=O)c2cccc(C(=O)NCC(c3ccco3)N3CCCCC3)c2)c1 (centres undefined)	14.7µM	–	?	–	–
S=C(/N=c1/sccn1Cc1ccccc1)NC1CC1	11.7µM	–	?	–	–
COC(=O)c1ccc(OCC2c3cc(OC)c(OC)cc3CCN2C(=O)C2CC2)cc1 (centres undefined)	?	–	12µM	–	–
COc1ccc(C2CC(c3cccs3)=NN2C(=O)c2ccccc2)cc1OC (centres undefined)	0.415µM	–	·	–	–
